# Reference: PubChem BioAssay (NCATS)
# Values joined by “and” are separate entries in the source; they are usually repeats but may differ in a detail not shown here. Equal values may be shown once. Results filed as inconclusive are left out. Active and inactive are the calls of the source. Unless noted, calls come from the whole dose curve; as a rule, active = well fitted curve in the direction sought with a large enough effect; inconclusive = small, poorly fitted or top-dose-only effect, or another doubt; inactive = no such curve, though single readings can be large; an effect the other way counts as inactive or inconclusive.
# What was measured:
# [1] = biological target: Arylsulfatase A (Homo sapiens) (UniProt P15289); test: qHTS screen for enhancers of Arylsulfatase A (ASA1): LOPAC Validation Assay (AID 720538); note: potency is the fitted concentration of half-maximal effect
# Chain of Arylsulfatase A (Homo sapiens) (P15289 whole entry, looked up): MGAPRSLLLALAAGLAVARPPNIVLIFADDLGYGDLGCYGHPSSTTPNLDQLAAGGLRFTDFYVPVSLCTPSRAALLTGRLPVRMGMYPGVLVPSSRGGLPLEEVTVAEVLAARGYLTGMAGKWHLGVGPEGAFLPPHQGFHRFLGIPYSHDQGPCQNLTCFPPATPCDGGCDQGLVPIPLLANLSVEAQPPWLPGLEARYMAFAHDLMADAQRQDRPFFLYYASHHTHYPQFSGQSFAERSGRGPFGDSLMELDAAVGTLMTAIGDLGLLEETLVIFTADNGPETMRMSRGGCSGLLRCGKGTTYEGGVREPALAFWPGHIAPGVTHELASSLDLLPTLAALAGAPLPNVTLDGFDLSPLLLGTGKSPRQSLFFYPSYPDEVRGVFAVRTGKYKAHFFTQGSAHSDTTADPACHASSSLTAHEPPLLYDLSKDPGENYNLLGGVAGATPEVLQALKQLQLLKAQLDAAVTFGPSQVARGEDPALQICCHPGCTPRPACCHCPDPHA
# In short: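 Enhancer assay in patient-derived MLD fibroblasts carrying ASA-I179S: 48 h compound exposure at 37 C, then 14 h room-temperature pNCS turnover (0.5 mM final) in lysis buffer. Read by fluorescence at 525/598 nm after NaOH stop.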
# [2] = qHTS for compounds that reverse cellular toxicity of Amyloid beta (A-beta) peptide in yeast: LOPAC Validation Assay (AID 720559);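 note: plate controls were DMSO for no effect and equimolar ferric chloride plus clioquinol rescue for full effect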
# In short: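 Rescue of A-beta toxicity was scored as yeast growth by 600 nm absorbance after 48 hr at 30 C with compound. Normalization used DMSO (negative) and equimolar ferric chloride plus clioquinol (positive).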
# [3] = qHTS for Activators of Parkin Expression: LOPAC Validation Assay (NLuc Reporter) (AID 720572; note: potency is the fitted concentration of half-maximal effect)
# In short: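 Parkin promoter-driven FLuc/NLuc neuronal reporter cells; 24 h plating, 7-pt dose response, 24 h at 37 C/5% CO2; FLuc then NanoLuc reagent, 10 min each, luminescence; DMSO/positive control normalized.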
# [4] = qHTS for Activators of Parkin Expression: LOPAC Validation Assay (FLuc Reporter) (AID 720573;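 note: 0% = DMSO and 100% = positive control compounds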)
# In short: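 FLuc signal from Parkin-promoter coincidence reporter neuronal cells, normalized to DMSO and positive control (100%). Cells (1,500/well) pre-incubated 24 h, then exposed to LOPAC compounds in 7-point dose response for 24 h at 37 C, 5% CO2.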
# [5] = biological target: T1, Hexokinase-4 (Homo sapiens) + Glucokinase regulatory protein (Homo sapiens) (UniProt P35557+Q14397); test: qHTS assay for inhibitors of recombinant human GCK-GKRP interaction: Diaphorase-coupled assay (AID 743205)
# T1 sequence (P35557 whole entry, looked up): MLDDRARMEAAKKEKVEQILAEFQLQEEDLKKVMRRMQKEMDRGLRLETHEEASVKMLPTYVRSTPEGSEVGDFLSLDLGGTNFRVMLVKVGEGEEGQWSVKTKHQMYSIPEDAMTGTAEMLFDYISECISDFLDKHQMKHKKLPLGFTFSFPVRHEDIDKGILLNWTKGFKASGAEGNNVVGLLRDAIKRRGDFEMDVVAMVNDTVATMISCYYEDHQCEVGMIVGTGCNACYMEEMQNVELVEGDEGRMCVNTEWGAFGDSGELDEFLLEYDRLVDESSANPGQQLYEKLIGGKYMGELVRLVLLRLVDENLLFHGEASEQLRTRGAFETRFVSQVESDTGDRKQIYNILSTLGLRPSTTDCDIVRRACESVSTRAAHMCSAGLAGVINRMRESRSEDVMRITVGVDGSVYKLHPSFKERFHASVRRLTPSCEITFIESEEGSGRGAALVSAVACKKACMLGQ
# T1 sequence (Q14397 whole entry, looked up): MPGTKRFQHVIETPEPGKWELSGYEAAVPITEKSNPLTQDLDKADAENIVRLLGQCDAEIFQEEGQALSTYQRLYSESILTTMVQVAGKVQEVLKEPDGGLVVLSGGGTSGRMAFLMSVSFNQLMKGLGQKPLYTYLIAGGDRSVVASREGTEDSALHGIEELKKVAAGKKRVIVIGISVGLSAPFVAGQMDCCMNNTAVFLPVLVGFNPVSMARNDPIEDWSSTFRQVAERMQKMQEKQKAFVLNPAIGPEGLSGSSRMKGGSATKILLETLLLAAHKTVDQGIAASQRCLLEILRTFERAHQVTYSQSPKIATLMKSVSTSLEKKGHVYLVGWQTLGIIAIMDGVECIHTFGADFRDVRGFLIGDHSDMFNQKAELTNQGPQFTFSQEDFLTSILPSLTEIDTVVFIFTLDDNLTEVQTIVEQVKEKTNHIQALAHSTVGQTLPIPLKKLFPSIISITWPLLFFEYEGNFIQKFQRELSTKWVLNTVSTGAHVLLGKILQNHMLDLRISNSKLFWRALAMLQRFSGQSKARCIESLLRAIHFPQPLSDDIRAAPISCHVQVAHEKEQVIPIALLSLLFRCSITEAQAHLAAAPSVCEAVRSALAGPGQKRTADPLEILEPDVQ
# In short: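 A kinetic fluorescence read (Ex 525/Em 590 nm, every minute for 30 minutes) tracked resorufin from a G6PDH-diaphorase coupled GCK reaction. It contained 10 nM GST-GCK, 10 nM FLAG-GKRP, 5 mM glucose, 0.4 mM ATP in Hepes pH 7.6. Normalized to with/without-enzyme DMSO controls.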
# [6] = biological target: T1, Hexokinase-4 (Homo sapiens) + Glucokinase regulatory protein (Homo sapiens); test: qHTS assay for inhibitors of recombinant human GCK-GKRP interaction: ADP-Glo assay (AID 743206);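 note: plate controls were DMSO plus enzyme for no effect and no enzyme for full effect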
# In short: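 GST-GCK and FLAG-GKRP (15 nM each in the dispensed mix, with 2 uM S6P) react with 0.4 mM ATP and 5 mM glucose (final) in Hepes pH 7.6 for 60 min at room temperature. ADP is measured by ADP-Glo luminescence.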
# [7] = biological target: T1, Hexokinase-4 (Homo sapiens) + Glucokinase regulatory protein (Homo sapiens); test: qHTS assay for inhibitors of recombinant human GCK-GKRP interaction: HTRF assay (AID 743207);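 note: 0% = DMSO with GCK present and -100% = DMSO wells lacking GCK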
# In short: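 After 60 min equilibration at room temperature with anti-FLAG XL665 and anti-GST antibodies, FRET ratio (665/615 nm, excitation 320 nm) was read. Proteins: GST-GCK and FLAG-GKRP, each 5 nM, plus 2 uM S6P, pH 7.1 buffer; GCK-free wells define minimum signal.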
# [8] = qHTS Assay for Identifying Gametocytocidal Compounds (AID 743244); note: potency is the fitted concentration of half-maximal effect;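 for max response: % is set by controls: 0 for no effect and ±100 for the full control effect; actives lower the fluorescent signal which means gametocytes are killed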; conditions: P. falciparum 3D7 stage III-V gametocytes, alamarBlue, 72 h; max response: stronger effect = lower value
# In short: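 In this qHTS viability screen, late-stage 3D7 gametocytes are incubated with compound for 72 h, then with alamarBlue for 24 h; reduced resorufin fluorescence marks killing.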
# [9] = biological target: Peroxisome proliferator-activated receptor alpha (Homo sapiens) (UniProt Q07869); test: qHTS assay for small molecule agonists of the peroxisome proliferator-activated receptor alpha (PPARalpha) signaling pathway (AID 651778); conditions: PathHunter PPARalpha complementation, chemiluminescence, 6 h; max response: stronger effect = higher value; note: % of control where 0% means no effect
# Chain of Peroxisome proliferator-activated receptor alpha (Homo sapiens) (Q07869 whole entry, looked up): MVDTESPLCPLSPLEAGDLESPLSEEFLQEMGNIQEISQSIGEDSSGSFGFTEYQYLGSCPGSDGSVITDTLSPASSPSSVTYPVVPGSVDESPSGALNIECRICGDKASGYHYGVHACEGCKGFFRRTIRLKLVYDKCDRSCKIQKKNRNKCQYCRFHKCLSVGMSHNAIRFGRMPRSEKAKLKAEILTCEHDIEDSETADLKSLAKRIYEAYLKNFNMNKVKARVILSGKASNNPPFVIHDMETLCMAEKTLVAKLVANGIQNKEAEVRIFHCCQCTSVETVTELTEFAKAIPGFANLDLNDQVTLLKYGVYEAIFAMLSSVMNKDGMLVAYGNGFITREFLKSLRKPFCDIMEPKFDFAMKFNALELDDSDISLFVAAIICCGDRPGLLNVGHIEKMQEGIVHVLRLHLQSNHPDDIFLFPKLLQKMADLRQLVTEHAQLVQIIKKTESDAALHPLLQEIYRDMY
# In short: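 Chemiluminescence from complemented enzyme reported PPARalpha activation in cells after 6 hr of compound treatment at 37 C. The detection reagent was incubated for 60 min at room temperature, and compounds were scored as agonists.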
# [10] = qHTS assay for small molecule agonists of the antioxidant response element (ARE) signaling pathway measured by Nrf2-dependant transcriptional activity - cell viability counter screen (AID 720653; active = well fitted curve in the direction sought with a large enough effect in the repeat runs; an effect the other way counts as inactive or inconclusive; note: % is set by controls: 0 for no effect and ±100 for the full control effect); conditions: ARE-bla HepG2 viability, CellTiter-Glo ATP luminescence, 16 h; stronger effect = lower value
# In short: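 Cytotoxicity counter screen: intracellular ATP quantified by CellTiter-Glo luminescence in the same ARE-bla HepG2 plates, after 16 h compound exposure and a 2 h beta-lactamase substrate step.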
# [11] = qHTS assay for cell viability of HEK293 cells (AID 743288); conditions: ATP luminescence (CellTiter-Glo), 18 h; max response: stronger effect = lower value; note: nearly all actives have a fitted effect of over 50% in size; note: potency is the fitted concentration of half-maximal effect; for max response: % is set by controls: 0 for no effect and ±100 for the full control effect
# In short: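 Total intracellular ATP, measured with a luciferase-coupled reagent, indicates the number of viable HEK293 cells. Exposure to test chemicals lasts 18 h at 37 C in 1,536-well format at 2,000 cells/well.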
# [12] = qHTS assay for cell viability of the p53RE-bla HCT-116 cell line (AID 743292); note: % is set by controls: 0 for no effect and ±100 for the full control effect; nearly all actives have a fitted effect of over 55% in size
# In short: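 Readout: CellTiter-Glo luminescence after 30 min RT. Treatment: compounds in DMSO, 16 h, 37 C. Cells: CellSensor p53RE-bla HCT-116, 4,000/well, preincubated 5 h.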
# [13] = biological target: Nuclear receptor ROR-gamma (Homo sapiens) (UniProt P51449); test: qHTS assay for small molecule antagonists of the retinoid-related orphan receptor gamma (ROR-gamma) signaling pathway (AID 651802); note: nearly all actives have a fitted effect of over 60% in size; note: potency is the fitted concentration of half-maximal effect
# Chain of Nuclear receptor ROR-gamma (Homo sapiens) (P51449 whole entry, looked up): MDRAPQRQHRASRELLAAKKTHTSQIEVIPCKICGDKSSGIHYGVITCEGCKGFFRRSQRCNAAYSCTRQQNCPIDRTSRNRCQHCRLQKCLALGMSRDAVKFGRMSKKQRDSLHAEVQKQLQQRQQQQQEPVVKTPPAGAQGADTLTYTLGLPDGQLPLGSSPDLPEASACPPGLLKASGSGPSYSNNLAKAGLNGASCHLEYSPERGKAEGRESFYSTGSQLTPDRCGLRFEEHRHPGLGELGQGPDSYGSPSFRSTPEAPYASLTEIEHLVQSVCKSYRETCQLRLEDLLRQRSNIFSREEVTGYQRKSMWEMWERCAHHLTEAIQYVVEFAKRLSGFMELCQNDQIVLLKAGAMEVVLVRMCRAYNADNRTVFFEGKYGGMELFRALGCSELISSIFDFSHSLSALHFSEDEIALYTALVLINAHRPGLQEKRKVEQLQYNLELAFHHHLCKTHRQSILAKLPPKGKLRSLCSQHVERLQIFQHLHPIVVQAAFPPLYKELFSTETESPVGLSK
# In short: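 CHO cells carrying TET-inducible ROR-gamma and an ROR response element–luciferase reporter were exposed to compound, then induced with doxycycline. After 16hr at 37C, luminescence was read; lower signal indicates antagonism.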
# [14] = qHTS assay for small molecule antagonists of the retinoid-related orphan receptor gamma (ROR-gamma) signaling pathway - cell viability counter screen (AID 720652; active = well fitted curve in the direction sought with a large enough effect in the repeat runs; an effect the other way counts as inactive or inconclusive;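 note: compound exposure lasted 16 hr before ATP read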; note: potency is the fitted concentration of half-maximal effect)
# In short: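 Counter screen in CHO cells carrying TET-inducible ROR-gamma and an ROR response element-luciferase reporter; cells plated 5 hr, compound pinned, doxycycline added, then 16 hr at 37 C. Viability read as intracellular ATP by CellTiter-Glo luminescence.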
# [15] = qHTS profiling of the MIPE4 collection as inhibitors of Plasmodium falciparum (3D7) proliferation (AID 743344; call rule not given here;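 note: scaled between DMSO vehicle wells and 0.29 µM artemisinin as full inhibition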); conditions: P. falciparum 3D7 in erythrocytes, SYBR Green DNA fluorescence, 72 h; at 28.5 µM (top of the series)
# In short: (§1)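 Erythrocytes infected with P. falciparum (0.3% parasitemia, 2.5% hematocrit) incubated with compounds 72 h at 37 C, 5% CO2. Lysis with saponin/Triton buffer containing SYBR Green I, overnight at room temperature in the dark; DNA fluorescence (485/535 nm) normalised to 0.29 uM artemisinin and DMSO.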
# [16] = biological target: Tyrosine-protein kinase Yes (Homo sapiens) (UniProt P07947); test: qHTS for small molecule inhibitors of Yes1 kinase: Primary Screen (AID 686947);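 note: plate controls were DMSO with enzyme for no effect and no-enzyme DMSO wells for full effect; nearly all actives have a fitted effect of over 60% in size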
# Chain of Tyrosine-protein kinase Yes (Homo sapiens) (P07947 whole entry, looked up): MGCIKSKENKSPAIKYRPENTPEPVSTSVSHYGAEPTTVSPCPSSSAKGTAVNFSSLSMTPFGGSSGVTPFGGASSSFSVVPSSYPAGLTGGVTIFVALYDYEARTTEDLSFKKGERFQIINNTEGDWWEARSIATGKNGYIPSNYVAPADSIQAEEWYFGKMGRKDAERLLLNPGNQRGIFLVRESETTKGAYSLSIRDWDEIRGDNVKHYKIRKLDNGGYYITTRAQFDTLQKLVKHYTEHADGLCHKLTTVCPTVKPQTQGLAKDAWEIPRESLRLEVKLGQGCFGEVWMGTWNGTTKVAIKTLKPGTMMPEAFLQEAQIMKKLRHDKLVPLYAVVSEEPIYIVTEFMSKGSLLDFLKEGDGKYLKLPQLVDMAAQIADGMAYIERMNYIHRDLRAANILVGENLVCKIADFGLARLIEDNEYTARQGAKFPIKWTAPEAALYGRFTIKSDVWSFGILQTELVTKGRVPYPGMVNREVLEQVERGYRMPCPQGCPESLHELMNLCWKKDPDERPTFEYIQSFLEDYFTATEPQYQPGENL
# In short: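 ADP-Glo luminescence readout; final 4 nM Yes1, 0.1 mM ATP, 0.3 mg/mL poly(E4Y), Tris pH 7.5, MgCl2, DTT, Brij-35. 20 min compound preincubation, 60 min reaction at RT. Normalized to DMSO wells with and without enzyme.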
# [17] = qHTS for small molecule inhibitors of Yes1 kinase: Counter Assay (AID 686950);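 note: no kinase present so only ADP-Glo detection of a fixed ADP amount is tested; luminescence from ADP-Glo reporting ADP in a fixed ATP and ADP mixture; 0% = DMSO wells with ATP plus ADP and -100% = ATP-only wells without ADP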
# In short: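 Luminescence read-out from ADP-Glo quantifies a fixed ADP amount (0.02 mM ADP with 0.08 mM ATP) after 60 min at room temperature; signal is normalized between DMSO wells with ATP/ADP and with 0.1 mM ATP alone.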
# [18] = qHTS profiling for inhibitors of Plasmodium falciparum (3D7) proliferation (AID 743322; call rule not given here;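 note: infected erythrocytes exposed to compound for 72 h before lysis; 100% = DMSO vehicle wells and 0% = 0.29 µM artemisinin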); conditions: P. falciparum 3D7 proliferation; at 28.7 µM (top of the series)
# In short: as §1
# [19] = qHTS profiling for inhibitors of Plasmodium falciparum (DD2) proliferation (AID 743323; call rule not given here); conditions: lower = more inhibition; at 28.7 µM (top of the series)
# In short: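 Parasite proliferation measured via DNA-dye fluorescence, as uninfected erythrocytes lack DNA. Cultures at 0.3% parasitemia and 2.5% hematocrit incubated 72 h with compound; signal scaled between vehicle and 0.29 uM artemisinin wells.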
# [20] = qHTS profiling for inhibitors of Plasmodium falciparum (HB3) proliferation (AID 743324); conditions: Plasmodium falciparum HB3 blood-stage proliferation; at 28.7 µM (top of the series);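 note: 100% = DMSO vehicle wells and 0% = artemisinin-treated control wells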
# In short: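 P. falciparum HB3 grown in erythrocytes (0.3% parasitemia, 2.5% hematocrit final) with compound for 72 h at 37 C, 5% CO2. Parasite DNA detected by SYBR Green after saponin/triton lysis overnight; normalized to 0.29 uM artemisinin and DMSO.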
structure (smiles),measurement,setting,value
NC(=O)CN1CCCC1=O,Potency,[1],inactive
same,outcome,[2],inactive
same,Potency,[3],inactive
same,outcome,[4],inactive
same,outcome,[5],inactive
same,outcome,[6],inactive
same,outcome,[7],inactive
same,max response,[8],0.359% (inactive) and -8.59% (inactive)
C[C@H]1C(=O)O[C@@H]2CCN3CC=C(COC(=O)[C@](C)(O)[C@]1(C)O)[C@H]23,max response,[9],0.361% (inactive)
same,max response,[10],-1.85% (inactive)
same,max response,[8],14.3% (inactive)
same,max response,[11],-3.57% (inactive)
same,outcome,[12],inactive
O=c1n(Cl)c(=O)n(Cl)c(=O)n1Cl,max response,[9],-0.0703% (inactive)
same,max response,[10],-3.02% (inactive)
same,max response,[8],-4.5% (inactive)
same,max response,[11],2.76% (inactive)
same,outcome,[12],inactive
O=C(NC(=O)c1c(F)cccc1F)Nc1cc(Cl)c(OC(F)(F)C(F)C(F)(F)F)cc1Cl (stereo not given),max response,[9],14.7% (inactive)
same,max response,[10],-21.7% (inactive)
same,max response,[8],13.1% (inactive)
same,max response,[11],-27.8% (inactive)
same,outcome,[12],inactive
O=C(CCl)c1ccc(Cl)cc1Cl,max response,[9],-0.884% (inactive)
same,Potency,[13],7.5 µM (active)
same,Potency,[14],21.1 µM (active)
same,max response,[8],14.5% (inactive) and 7.69% (inactive)
same,Potency,[11],14.1 µM (active)
CCCCCCCCCCCC[N+](C)(C)CCOc1ccccc1,max response,[9],-0.963% (inactive)
same,Potency,[13],10.6 µM (active)
same,Potency,[14],26.6 µM (active)
same,max response,[10],-6.97% (inactive)
same,Potency,[8],8.91 µM (active)
same,outcome,[12],inactive
COC(=O)C1=C(C)NC(C)=C(C(=O)OC)C1c1ccccc1[N+](=O)[O-],Potency,[3],23.1 µM (active)
C=CCOC(Cn1ccnc1)c1ccc(Cl)cc1Cl (stereo not given),max response,[9],-1.42% (inactive) and 0.577% (inactive)
same,max response,[10],-15.2% (inactive) and -7.32% (inactive)
same,max response,[11],-18.6% (inactive) and -17% (inactive)
same,outcome,[12],inactive
CCCCCCCCC(=O)NCc1ccc(O)c(OC)c1,max response,[9],1.45% (inactive)
same,max response,[10],-1.94% (inactive)
same,max response,[8],-2.23% (inactive)
same,max response,[11],-11.8% (inactive)
same,outcome,[12],inactive
COCC(=O)N(c1c(C)cccc1C)C(C)C(=O)OC (stereo not given),max response,[9],-1.66% (inactive)
same,max response,[10],-4.71% (inactive)
same,max response,[8],-6.72% (inactive)
same,max response,[11],-7.89% (inactive)
same,outcome,[12],inactive
COc1ccc(C(=O)N2CCCC2=O)cc1,Potency,[1],inactive
same,outcome,[2],inactive
same,Potency,[3],inactive
same,outcome,[4],inactive
same,outcome,[5],inactive
same,outcome,[6],inactive
same,outcome,[7],inactive
same,max response,[8],-3.61% (inactive) and 29.8% (inactive)
same,"parasite growth, % of DMSO control",[15],90.2%
C[N+](C)(C)CCCCCCCCCC[N+](C)(C)C,Potency,[1],2.69 µM (active)
same,max response,[8],-0.962% (inactive)
COP(=O)(OC)OC=C(Cl)Cl,max response,[9],-1.1% (inactive) [middle of 4 runs]
same,Potency,[13],inactive
same,Potency,[14],inactive
same,max response,[10],-9.52% (inactive) [middle of 4 runs]
same,max response,[8],-6.93% (inactive)
same,max response,[11],-9.07% (inactive) [middle of 4 runs]
same,outcome,[12],inactive
CC[C@H]1CN2CCc3cc(OC)c(OC)cc3[C@@H]2C[C@@H]1C[C@H]1NCCc2cc(OC)c(OC)cc21,outcome,[4],inactive
same,Potency,[8],1.41 µM (active)
CN(C)C(=S)SSC(=S)N(C)C,max response,[9],-9.79% (inactive) and -7.98% (inactive)
same,Potency,[13],5.31 µM (active)
same,Potency,[14],33.5 µM (active)
same,max response,[10],-25.3% (inactive)
same,Potency,[8],0.0662 µM (active)
same,Potency,[11],44.7 µM (active)
same,outcome,[12],inactive
O=C(O)c1nn(Cc2ccc(Cl)cc2Cl)c2ccccc12,outcome,[16],inactive
same,outcome,[17],inactive
same,Potency,[1],inactive
same,outcome,[2],inactive
same,Potency,[3],inactive
same,outcome,[4],inactive
same,outcome,[5],inactive
same,outcome,[6],inactive
same,outcome,[7],inactive
same,max response,[8],-7.97% (inactive) and 31% (inactive)
same,remaining parasite growth % (stronger effect = lower value),[18],86.6%
same,"activity, percent of control",[19],60.1%
same,"remaining proliferation (% of control), lower = more inhibition",[20],104%
same,"parasite growth, % of DMSO control",[15],75.4%
